For nine molecules, growth results are on record in PubChem BioAssay (NCI).

Holding throughout (experiment): NCI-60 one-dose screen, 48 h (100 = growth as untreated, 0 = no growth, -100 = all killed)
Holding throughout (conditions): 10 µM unless noted

Assay [1] concerns SK-MEL-2 melanoma.
Assay [2] deals with EKVX NSCLC.
For assay [3], the system named is SN12C renal.
Assay [4] relates to UO-31 renal.
In assay [5] the test system is TK-10 renal.
In assay [6] the test system is ACHN renal.
For assay [7], the system named is CAKI-1 renal.
Assay [8] has as its system A498 renal.
Assay [9] concerns MOLT-4 leukemia.
In assay [10] the test system is RPMI-8226 leukemia.
Assay [11] concerns OVCAR-8 ovarian.
Assay [12] deals with OVCAR-5 ovarian.
For assay [13], the system named is OVCAR-4 ovarian.
Assay [14] concerns SK-OV-3 ovarian.
Assay [15] deals with IGROV1 ovarian.
The test system of assay [16] is OVCAR-3 ovarian.
The test system of assay [17] is HS 578T breast.
For assay [18], the system named is NCI/ADR-RES ovarian.
The test system of assay [19] is CCRF-CEM leukemia.
The subject of assay [20] is SR leukemia.

About 83,000 compounds went through this panel and 20% of them were active in at least one assay; those are over-represented in the sample as a whole.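 Plates (96-well) were seeded with cells, treated with compound at one concentration, and incubated for 48 hours before percent growth was determined.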 Unmarked numbers belong to inactive results. Activity calls are given as the source filed them. Rule for the calls: active = growth percent below 10; inactive = the rest.

On to `C=C1CC2(OC1=O)C(=O)N(C)c1ccc(I)cc12` (stereo not drawn), for which the growth was -73.1% (active) in [1]; -46.4% (active) in [2]; -12% (active) in assay [3]; -66% (active) in assay [4]; -80.9% (active) in assay [5]; -84.5% (active) in assay [6]. The growth is -91.3% (active) in assay [7]; -13.6% (active) in assay [8]; -50.1% (active) in [9]; -60% (active) in assay [10]; -8.98% (active) in assay [11]; -10.3% (active) in [12]. The growth in assay [13] was -87.6% (active); in assay [14] it was 67.6%; in assay [15], -66.9% (active); in [16] it was -96.9% (active); in assay [17] it was -5.25% (active); in assay [18], -66% (active).
Consider `O=C(NCc1ccccc1)/C(=C/c1ccccc1)NC(=O)c1ccccc1`, for which the growth in assay [1] was 102%; in [2], 103%; in assay [3], 100%; in assay [4], 92%; in assay [5], 108%; in assay [6], 104%. The growth in assay [7] was 103%; in [8], 90.9%; in assay [19] it was 94.4%; in [10], 96.5%; in [11] it was 97.1%; in [12] it was 123%. In addition, the growth in assay [13] is 115%; in assay [14] it was 102%; in [15], 104%; in assay [16] it was 117%; in [17], 99.2%; in assay [18], 104%.
`Cc1cccc(-[n+]2noc(N)n2)c1`: the growth in [1] was 145%; in [2] it was 67.9%; in [3], 95.7%; in assay [4], 49.7%; in assay [5], 124%; in assay [6], 46.1%. The growth in [7] was 59.6%; in assay [8], 113%; in assay [9], 72.8%; in assay [10], 68.5%; in [11], 100%; in [12], 99.2%. In addition, the growth in assay [13] is 84%; in assay [14], 86.3%; in assay [16] it was 77%; in [17], 129%; in assay [18], 84.8%.
With `CS(=O)CC(=N\O)/C(CS(C)=O)=N\O` (stereo not drawn), the growth in assay [1] was 102%; in assay [2], 99.1%; in [3], 97.6%; in [4], 85.3%; in assay [5] it was 106%; in [6] it was 107%. The growth in assay [7] is 91.2%; in assay [8], 111%; in [19], 101%; in assay [20], 99.8%; in [10], 100%; in [11], 95.5%. Moreover, the growth in assay [12] is 103%; in [13], 103%; in assay [14], 103%; in [15], 109%; in [16], 108%; in assay [17] it was 106%. Moreover, the growth in assay [18] was 108%.
Take `COc1cc(N)c2ncccc2c1Cl`: the growth in [1] was 96.7%; in [2] it was 84.3%; in [3], 91.5%; in assay [4] it was 78.4%; in assay [5], 93.6%; in assay [6] it was 91.2%. In addition, the growth was 95.8% in assay [7]; 97.1% in assay [8]; 91.3% in assay [20]; 83.9% in assay [10]; 103% in assay [11]; 90.2% in [12]. For the same molecule, the growth was 128% in [13]; 105% in assay [14]; 117% in assay [15]; 118% in assay [16]; 130% in assay [17]; 112% in assay [18].
`O=C1Nc2ccccc2/C1=C\c1ccccc1O`: the growth is 107% in [1]; 56.4% in assay [2]; 92.5% in [3]; 51.3% in assay [4]; 124% in assay [5]; 85.4% in assay [6]. Moreover, the growth in assay [7] was 88.6%; in assay [8] it was 105%; in assay [9] it was 74.6%; in assay [11], 91.1%; in assay [12], 94.4%; in assay [13] it was 80.9%. For the same molecule, the growth in [14] was 94.7%; in [15], 17.9%; in [16], 89.3%; in assay [17], 86.2%; in assay [18], 84.9%.
On to `O=C(NCc1ccco1)Nc1cccc2c(NC(=O)NCc3ccco3)cccc12`, for which the growth is 78.2% [100 µM] in assay [1]; 116% [100 µM] in assay [2]; 33.9% [100 µM] in assay [3]; 103% [100 µM] in [4]; 131% [100 µM] in assay [5]; 106% [100 µM] in assay [6]. For the same molecule, the growth in [7] is 100% [100 µM]; in assay [8], 110% [100 µM]; in assay [19], 44.7% [100 µM]; in assay [20], 69.4% [100 µM]; in assay [10], 33.9% [100 µM]; in assay [11], -73.4% [100 µM] (active). The growth was 66.4% [100 µM] in [12]; 92.3% [100 µM] in [13]; 111% [100 µM] in assay [14]; 66.3% [100 µM] in assay [15]; 97.5% [100 µM] in [16]; 88.2% [100 µM] in [17]. Further, the growth in assay [18] was 103% [100 µM].
For `CCNC(=O)Oc1ccc[nH]c1=O`, the growth in [1] was 107%; in [2] it was 103%; in assay [3], 104%; in assay [4] it was 86.6%; in assay [5] it was 110%; in assay [6] it was 100%. Also, the growth is 95.1% in [7]; 116% in [8]; 99% in assay [19]; 76.4% in [20]; 93.4% in assay [10]; 25.9% in assay [11]. Further, the growth in assay [12] was 102%; in assay [13], 98.3%; in [14] it was 103%; in assay [15], 97.9%; in assay [16], 112%; in [17] it was 95.2%. For the same molecule, in [18], the growth was 102%.
For `O=C(O)C1CCCN1C(=O)OCc1ccccc1` (stereo not drawn), the growth was 94.7% in [1]; 117% in [2]; 103% in [3]; 80.9% in assay [4]; 106% in assay [5]; 109% in [6]. In addition, the growth is 94.6% in assay [7]; 108% in assay [8]; 112% in [19]; 112% in assay [10]; 94.8% in [11]; 105% in [12]. Also, the growth is 122% in assay [13]; 102% in [14]; 104% in assay [15]; 120% in assay [16]; 100% in assay [17]; 105% in assay [18].
